In the library only some 21% were active in any assay of this set; here they are far more common.
Pf growth 48h: Primary qHTS for delayed death inhibitors of the malarial parasite plastid, 48 hour incubation; P. falciparum luciferase growth in erythrocytes, 48 h; Potency, µM (doses to about 28.7 µM), for the others: top-dose activity change, negative = inhibition, usual class: inhibitors; 310,000 tested, 5.9% active; note: potency is the fitted concentration of half-maximal effect; % is set by controls: 0 for no effect and ±100 for the full control effect
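Luciferase-expressing parasites in RBCs, 2% Hct / 0.1% parasitemia final; RPMI 1640 + 0.5% Albumax; 37 C, 5% CO2, one generation; luminescence read-out, lower signal = inhibition.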
Pf growth 96h: Primary qHTS for delayed death inhibitors of the malarial parasite plastid, 96 hour incubation; Potency, µM (series often up to 28.7 µM), for the others: top-dose activity change, negative = inhibition, most hits filed as inhibitors; P. falciparum luciferase reporter growth, 96 h; 320,000 tested, 6.9% active; note: potency is the fitted concentration of half-maximal effect; % is set by controls: 0 for no effect and ±100 for the full control effect
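Infected RBCs, 2% Hct / 0.05% parasitemia final; luciferase-reporter P. falciparum; cpd 96 h, 37 C, 5% CO2; luciferase detection reagent; luminescence.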
Cycloheximide cs: Cycloheximide Counterscreen for Small Molecule Inhibitors of Shiga Toxin; cell reporter, cycloheximide protein synthesis inhibition counterscreen; max response, %; 300,000 tested, 12% active; in the data active = max response mostly above about 13%, no sharp cut-off; inactive = mostly below about 14%; note: read at 38.3 µM for the half of the compounds with a filed dose; 0% is about no effect
Shiga toxin inh: A qHTS for Small Molecule Inhibitors of Shiga Toxin. 290,000 tested, 9.2% active. inhibition, % at 38.7 µM. AID 2315, 2010. Vero cells, Shiga toxin protein synthesis inhibition reporter; in the data active = inhibition mostly above about 28%, no sharp cut-off; inactive = mostly below about 43%; note: 0% is about no effect
Starred values were filed as active, the others as inactive; u = inconclusive; x = not tested or not shown. Unless noted, calls come from the whole dose curve; as a rule, active = well fitted inhibition curve with a large enough effect; inconclusive = small, poorly fitted or top-dose-only effect, or another doubt; inactive = no such curve, though single readings can be large or run the other way.

SMILES	Pf growth 48h	Pf growth 96h	Cycloheximide cs	Shiga toxin inh
CSc1nc2c(cc1C#N)CCC2	21%	-8%	2	-10
CCN(CC)CCn1c(=N)n(CC(=O)c2ccc(Br)s2)c2ccccc21	1.9µM*	1.9µM*	-1	32
Cc1nn(CCCC(=O)NC(C)c2ccccc2)c(=O)c2nn(-c3ccccc3)c(C)c12 (configuration not stated)	u	u	18	-8
COc1ccc(/C=C\c2onc(C)c2S(=O)(=O)N2CCC(C(=O)NCc3ccco3)CC2)cc1	u	13µM*	-2	7
COc1ccc(/C=C/C(=O)OCC(=O)NCCC2=CCCCC2)cc1S(=O)(=O)N1CCOCC1	-16%	-4%	-2	-7
COc1ccc(OCC(=O)NCCCN2CCOCC2)cc1	-6%	105%	-5	12
CCOc1ccc(C2CC(=O)n3nc(C45CC6CC(CC(C6)C4)C5)nc3S2)cc1OC (configuration not stated)	-4%	12µM*	5	-3
CCc1ccc(C(=O)OCC(=O)c2c(N)n(CC(C)C)c(=O)n(C)c2=O)cc1	u	13µM*	5	31
Cc1ccc2c(c1)sc(=NC(=O)c1cccs1)n2C	298%	402%	-1	0
CC(C)c1ccc(NC(=O)COc2ccccc2)cc1	52%	-6%	49*	62*
O=C(c1ccccc1)N1CCN(C(=S)NCc2ccco2)CC1	18%	31%	6	-7
COc1ccc(C(C(=O)NC2CCCC2)N(C(=O)c2ccoc2C)c2ccc(C)c(C)c2)cc1 (configuration not stated)	u	1µM*	15	-8
COc1ccc(NS(=O)(=O)c2ccc(NS(=O)(=O)c3cccc(C(=O)O)c3)cc2)cc1	29%	15%	-7	43
CCN(CC)c1ccc(/C=C/C(=O)c2cccnc2)cc1	0.93µM*	u	-4	-4
COc1ccc(S(=O)(=O)Nc2ccccc2N2CCOCC2)cc1[N+](=O)[O-]	13µM*	9%	-1	-7
COc1ccccc1N1CCN(C2CCN(C(=O)c3cccc(F)c3)CC2)CC1	-15%	13µM*	-3	-3
CCCCCCc1ccc(-c2ncc(N)cn2)cc1	297%	237%	60*	122*
CN(C)C(CNC(=O)c1ccc(NC(=O)CC#N)cc1)c1ccccc1 (configuration not stated)	u	u	8	-3
COc1ccccc1N1CCN(C(=O)c2cccc(S(=O)(=O)N3CCCCCC3)c2)CC1	13µM*	u	x	x
CN(c1cnn(-c2ccccc2)c(=O)c1Cl)n1cccc1	41%	44%	34*	56*
O=C(C1=C[C@@H](c2coc3ccccc3c2=O)C[C@@H](OCCCCO)O1)N1CCN(Cc2ccc3c(c2)OCO3)CC1	u	3.3µM*	-2	-8
CN(C)C(=O)c1cn(-c2ccccc2)c(=O)c2ccccc12	3%	u	-6	-11
Cc1nc(NC(=O)CN2CC(C)OC(C)C2)sc1C(=O)N(C)C (configuration not stated)	1%	u	-1	-9
Cc1ccnc(SCc2ccc([N+](=O)[O-])cc2)n1	80%	u	17*	46
Cc1ccc(S(=O)(=O)N2c3ccccc3OCC2c2ccccc2)cc1 (configuration not stated)	2.6µM*	u	10	2
CSCCn1c(C(C)(C)C)cc(C(=O)O)c1C	-5%	8.3µM*	5	38
CC(C)C[C@H]1C(=O)N2CCCC2[C@]2(O)O[C@](NC(=O)[C@@H]3C=C4c5cccc6[nH]c(Br)c(c56)C[C@H]4N(C)C3)(C(C)C)C(=O)N12 (some centres not stated)	3.4µM*	u	x	x
COc1ccc2nc(N3C(=O)/C(=C/c4ccccc4)NC3=S)sc2c1	u	0.83µM*	3	16
CCOc1cc(-c2sc(Nc3ccc(CC)cc3)n[n+]2-c2ccccc2)ccc1OC	10µM*	u	x	x
CN(Cc1ccccc1)C(=O)COC(=O)c1ccccc1NS(=O)(=O)c1cccc(N)c1	u	-90%	7	2

High-throughput results from PubChem BioAssay.
